# Experimental data as given in the supplement of paper PMC11417369.
# ± gives the standard deviation of the averaged measurements. The full ranking holds about 25,000 sequences; the median of “ln(normalized median fluorescence intensity)” is about 8.9, and the highest 2% start at about 10. The sample holds the highest values, similar sequences and a random draw of the others, so the mix is not that of the screen.
# Tested on: PfAP2-LT AP2 domain (GST-tagged)
# Test: gcPBM binding intensity (ln(normalized median fluorescence intensity)); higher = stronger DNA binding
# How it was run: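 Using an Agilent 4 × 180k array, primer-extended double-stranded 36-bp intergenic genomic probes and negative controls were exposed for 1 h to GST-fused P. falciparum DNA-binding domains expressed in E. coli. Binding was carried out in 1× PBS with 1% milk, 0.2 mg/ml BSA, 0.5% salmon testes DNA and 0.03% Triton X-100, and protein was detected with Alexa488 anti-GST antibody and a 488 nm scan. Binding intensity is the highest Masliner-normalised natural-log median intensity across replicate spots of either probe orientation.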
row,Sequence,gcPBM binding intensity (ln)
1,TTATATTATATATATATTATATATATGTATGCATAA [TGCATGCA_negctrl_site481],8.72 ± 0.2
2,ATATATATATATAATGCACACATTATAAATTATGTA [CACACA_site5802],9.02 ± 0.31
3,CAAACCCACCAACACACACACACAAAAATGATTAAA [CACACA_site2432],9.88 ± 0.3
4,TATTAAACGAAACACACACACACACCCATATATAAA [CACACA_site759],10.23 ± 0.099
5,TAAAAAGGAAAACACACACACACATATATATATATA [CACACA_site3588],10.2 ± 0.26
6,CCCATGTAATATTAAACACACACTCATATAACACAA [CACACA_site7906],9.36 ± 0.26
7,CAATACTATTATTATAGTACGTATAAAATTATATAT [XGTACX_site4950],8.71 ± 0.49
8,AAAAAAAAAAATACTCGTACATAAACCTATACATTT [XGTACX_site6494],8.83 ± 0.45
9,GTATATTGTACCATCACACATGTAAAACATAGATGT [CACACA_site5359],8.94 ± 0.43
10,CACAAACAAAAACACACACACACACCCACAAAAATG [CACACA_site2429],10.2 ± 0.34
11,ATATTATTTTAAAGTACACACATATATTAATATATA [CACACA_site2315],8.76 ± 0.38
12,AGCACCCACCAACACACACACACACCCACCCACCGA [CACACA_site368],10.22 ± 0.028
13,AAAAAAAAAAAAAAAACACACATACACCCCCACCCA [CACACA_site9117],9.89 ± 0.18
14,AATAAAGGAGCCTATGAACACACACCGGTACATATA [CACACA_site9352],9.33 ± 0.51
15,ATAAGATTATACAATTGTACGTTGTTCAAGATAAGG [XGTACX_site191],8.8 ± 0.42
16,ATATAAGAAAAGCACACACACACAAAAAAAAAAAAA [CACACA_site2827],10.1 ± 0.42
17,TATGCACCCAGACACACACACACAACTAAAAAATAA [CACACA_site2567],9.8 ± 0.35
18,ATTAATTATATATATACACACACATACACCCAAATA [CACACA_site9126],9.66 ± 0.23
19,ATACAACAAAAATAAGCACACACAAATATACATACA [CACACA_site9201],9.7 ± 0.4
20,TATTTTTTTGTGTTTGGTACACACGTTATAAAAAAT [XGTACX_site2655],8.8 ± 0.36
21,ACATCAAGCAGACACACACACACACGCACACGCACA [CACACA_site6309],10.4 ± 0.17
22,TTTATATTTAAATGCATGCACTTTCTATTTTTTTTT [GTGCAC_site9959],9.13 ± 0.53
23,ATATATATATGAATCACACACAAAAAATATAGAGAT [CACACA_site3913],9.51 ± 0.41
24,ACTAAAAGGCTTAAATGTACATATTATATATATATA [XGTACX_site5897],8.89 ± 0.42
